# Experimental data from the antibiotic and cytotoxicity screens of Wong et al. (2023).
# The whole screen tested about 39,000 compounds, of which about 3,300 (8.5%) were called active. The list comes from a sample in which actives are over-represented; it also holds similar structures and randomly drawn compounds.
# Tested on: HepG2
# Test: cytotoxicity call (relative viability < 0.9)
# Details: 10 µM
row,SMILES,cytotoxicity call
1,COCCCN(C[C@]1(O)CC[C@H]2C3=CC=C4C[C@@H](O)CC[C@]4(C)[C@@H]3CC[C@@]21C)C(=O)O[C@H]1C[C@@H](C)CC[C@@H]1C(C)C,inactive
2,C[C@H]1CCCCO[C@H](CN(C)C(=O)Nc2cccc3ccccc23)[C@@H](C)CN([C@@H](C)CO)C(=O)c2cc(NC(=O)Cc3ccccc3)ccc2O1,inactive
3,C=CCC[C@@H](Cc1ccc(F)cc1)C(=O)OC[C@@H](Cc1c[nH]c2ccccc12)NC(=O)[C@H](CC=C)CC(=O)N[C@@H](CO)Cc1ccccc1,inactive
4,C[C@H](CO)N1C[C@H](C)[C@@H](CN(C)C(=O)Nc2ccc3c(c2)OCO3)Oc2cc(C#Cc3ccncc3)ccc2S1(=O)=O,active
5,C=C/C=C/[C@H]1C(=C)CN([C@H](Cc2ccc(-n3cc(COc4ccccc4/C=C(C)/C=C/C(=O)NO)nn3)cc2)C(=O)OC)[C@@H]1[C@H](O)Cc1ccccc1,inactive
6,CC[C@H](C)[C@@H]([C@@H](CC(=O)N1CCC[C@H]1[C@H](OC)[C@@H](C)C(=O)N[C@@H](Cc1ccccc1)c1nccs1)OC)N(C)C(=O)[C@@H](NC(=O)[C@H](C(C)C)N(C)C)C(C)C,active
7,C[C@H](CO)N1C[C@H](C)[C@@H](CN(C)C(=O)Nc2cccc(C(F)(F)F)c2)OCc2ccccc2-c2c(n(C)c3ccccc23)C1=O,inactive
8,Cc1noc(C)c1NC(=O)Nc1cccc2c1O[C@H](CN(C)C(=O)NC(C)C)[C@@H](C)CN([C@@H](C)CO)C2=O,inactive
9,COc1ccc2c3c([nH]c2c1)[C@@H](CO)N(Cc1ccc(cc1)Cl)C[C@]13CN(CCc2ccccc2)C1,active
10,Cc1ccc(S(=O)(=O)N(C)C[C@H]2Oc3ncc(Br)cc3C(=O)N([C@H](C)CO)C[C@@H]2C)cc1,inactive
11,CN1CCC[C@H]1CCO,inactive
12,COc1ccc(-c2csc(C(C#N)=C3CCCCC3)n2)cc1,inactive
13,C[C@H]1CN([C@@H](C)CO)C(=O)c2cccc(NC(=O)Nc3ccc(F)cc3)c2O[C@@H]1CN(C)Cc1ccc(C(=O)Nc2ccccc2N)cc1,inactive
14,C[C@@H]1CN([C@@H](C)CO)C(=O)c2cccc(NS(=O)(=O)c3ccc(Cl)cc3)c2O[C@H]1CN(C)Cc1ccc(C(=O)Nc2ccccc2N)cc1,inactive
15,CCOC(=O)Cn1cc(F)c(=O)[nH]c1=O,inactive
16,C[C@H]1CN([C@@H](C)CO)C(=O)c2cc(NC(=O)Nc3ccc4c(c3)OCO4)ccc2O[C@@H]1CN(C)Cc1ccc(Oc2ccccc2)cc1,active
17,COc1ccc(NC(=O)Nc2ccc3c(c2)C(=O)N([C@H](C)CO)C[C@@H](C)[C@H](CN(C)C(=O)Cc2ccccc2)OCCCC[C@H](C)O3)cc1,inactive
18,COc1ccc(-c2cc(=O)c3c(OC)c(OC)c(OC)c(OC)c3o2)cc1OC,inactive
19,C[C@H]1CCCCO[C@@H](CN(C)CC2CCCCC2)[C@@H](C)CN([C@@H](C)CO)C(=O)c2cc(NC(=O)Nc3ccccc3)ccc2O1,active
20,COc1ccccc1CNC(=O)C[C@@H]1C[C@H]2c3cc(NC(=O)c4ccc5c(c4)OCO5)ccc3O[C@H]2[C@H](CO)O1,inactive
21,Cc1noc(C)c1NC(=O)Nc1ccc2c(c1)C(=O)N([C@@H](C)CO)C[C@@H](C)[C@H](CN(C)S(=O)(=O)c1ccccc1)OCCCC[C@@H](C)O2,inactive
22,C[C@@H]1CN([C@H](C)CO)C(=O)Cc2cc(NC(=O)Nc3ccc(C(F)(F)F)cc3)ccc2O[C@H]1CN(C)Cc1ccccc1,active
23,Cc1ccc(S(=O)(=O)Nc2ccc3c(c2)C(=O)N([C@H](C)CO)C[C@H](C)[C@H](CN(C)C(=O)Nc2ccc(C(F)(F)F)cc2)OCCCC[C@@H](C)O3)cc1,inactive

row,SMILES,cytotoxicity call
1,CN(C)C(=O)[C@H]1[C@H](CO)[C@H]2Cn3c(ccc(C4=CCCC4)c3=O)[C@@H]1N2S(=O)(=O)c1cn(C)cn1,inactive
2,C[C@@H]1CCCCO[C@@H](CN(C)C(=O)Nc2ccc3c(c2)OCO3)[C@@H](C)CN([C@H](C)CO)C(=O)c2cc(NC(=O)Nc3cccc4ccccc34)ccc2O1,inactive
3,C[C@@H]1CN([C@H](C)CO)C(=O)c2cc(NS(=O)(=O)c3ccc(F)cc3)ccc2O[C@@H](C)CCCCO[C@@H]1CN(C)Cc1ccc2c(c1)OCO2,inactive
4,C[C@H](CO)N1C[C@H](C)[C@H](CN(C)S(=O)(=O)c2ccccc2)OCCCC[C@H](C)Oc2ccc(NC(=O)Nc3ccc(F)cc3)cc2C1=O,inactive
5,CNC[C@H]1Oc2ccc(NC(=O)Cn3cnnn3)cc2CC(=O)N([C@H](C)CO)C[C@@H]1C,inactive
6,O=C(CCCCCCC(=O)Nc1ccc([C@H]2O[C@@H](CN3CCCCCCC3)C[C@H](c3ccccc3)O2)cc1)NO,inactive
7,CN(C)CCCNC(=O)C[C@H]1CC[C@H]2[C@@H](COc3ccc(NC(=O)c4ccc5c(c4)OCO5)cc3C(=O)N2C)O1,inactive
8,C[C@@H]1CCCCO[C@@H](CN(C)Cc2ccncc2)[C@H](C)CN([C@H](C)CO)C(=O)c2cc(NC(=O)Nc3ccc4c(c3)OCO4)ccc2O1,inactive
9,COc1ccc(NC(=O)Nc2ccc3c(c2)CC(=O)N([C@H](C)CO)C[C@@H](C)[C@@H](CN(C)Cc2ccc(Oc4ccccc4)cc2)O3)cc1,active
10,C[C@H](CO)N1C[C@H](C)[C@H](CN(C)S(=O)(=O)c2ccc(Cl)cc2)Oc2ccc(NC(=O)Cn3cnnn3)cc2CC1=O,inactive
11,Cc1ccc(S(=O)(=O)N2C[C@H](O)COC[C@@H]3O[C@H](CC(=O)NCc4ccc5c(c4)OCO5)CC[C@H]32)cc1,active
12,COc1ccccc1C#Cc1cnc2c(c1)C(=O)N([C@H](C)CO)C[C@@H](C)[C@@H](CN(C)C(=O)CC1CC1)O2,inactive
13,CN(C)CCC=C1c2ccccc2C=Cc2ccccc21.Cl,active
14,Cc1ccc(S(=O)(=O)N(C)C[C@@H]2Oc3ccc(NC(=O)Nc4ccc(C(F)(F)F)cc4)cc3CC(=O)N([C@H](C)CO)C[C@@H]2C)cc1,active
15,C[C@@H]1CN([C@H](C)CO)C(=O)c2cc(NC(=O)NC3CCCCC3)ccc2O[C@H]1CN(C)C(=O)Nc1ccc(C(F)(F)F)cc1,inactive
16,C[C@@H]1CN([C@@H](C)CO)C(=O)c2cccc(NC(=O)Nc3ccc4c(c3)OCO4)c2O[C@@H]1CN(C)Cc1ccc(Oc2ccccc2)cc1,inactive
17,Cc1ccc(S(=O)(=O)Nc2cccc3c2O[C@@H](CN(C)S(=O)(=O)c2ccccc2)[C@H](C)CN([C@@H](C)CO)C3=O)cc1,inactive
18,C[C@H](CO)N1C[C@H](C)[C@H](CN(C)Cc2ccc(C(F)(F)F)cc2)OCCCC[C@H](C)Oc2ccc(NC(=O)c3ccccc3)cc2C1=O,inactive
19,COc1ccc(S(=O)(=O)Nc2ccc3c(c2)CC(=O)N([C@@H](C)CO)C[C@@H](C)[C@H](CN(C)C)O3)cc1,inactive
20,COc1ccccc1-c1cccc(-c2nc(C(=O)Nc3nccs3)cc3c2[C@@H](CCO)N(C(=O)CC2CC2)C3)c1,active
21,CCc1c(c/2[nH]c1/C=C/1\N=C(/C(=C/3\N=C(/C=C/4\N/C(=C2)C(=C4C)C=C)[C@@H](C)[C@@H]3CCC(=O)O)CC(=O)N[C@@H](CC(=O)O)C(=O)O)C(=C1C)C(=O)O)C,inactive
22,Cc1ccc(S(=O)(=O)N(C)C[C@H]2Oc3c(NS(=O)(=O)c4cn(C)cn4)cccc3C(=O)N([C@H](C)CO)C[C@@H]2C)cc1,inactive
23,Cn1cnc(CCNC(=O)C[C@H]2CC[C@H]3[C@@H](COC[C@@H](O)CN3C(=O)Nc3ccc(C(F)(F)F)cc3)O2)c1,inactive

row,SMILES,cytotoxicity call
1,Cc1noc(C)c1NC(=O)Nc1ccc2c(c1)C(=O)N([C@H](C)CO)C[C@@H](C)[C@H](CN(C)Cc1ccc(Oc3ccccc3)cc1)O2,inactive
2,Cc1noc(C)c1S(=O)(=O)Nc1ccc2c(c1)CC(=O)N([C@H](C)CO)C[C@@H](C)[C@H](CN(C)C(=O)Nc1ccccc1)O2,inactive
3,Cc1ccc2nc(CN)[nH]c2c1,inactive
4,O=C(C[C@@H]1CC[C@@H]2[C@H](COC[C@@H](O)CN2C(=O)c2ccc(F)cc2)O1)NCCCN1CCOCC1,inactive
5,COCCNC(=O)C[C@H]1C[C@@H]2c3cc(NS(C)(=O)=O)ccc3O[C@@H]2[C@H](CO)O1,inactive
6,CCCN(C)C[C@H]1OCCCC[C@@H](C)Oc2ccc(NC(=O)c3ccccc3)cc2C(=O)N([C@H](C)CO)C[C@H]1C,inactive
7,Cc1ccc(S(=O)(=O)N(C)C[C@H]2OCCCC[C@H](C)Oc3ccc(NC(=O)Nc4ccc(C(F)(F)F)cc4)cc3C(=O)N([C@H](C)CO)C[C@@H]2C)cc1,inactive
8,COc1ccc(S(=O)(=O)N(C)C[C@@H]2OCCCC[C@@H](C)Oc3ccc(NS(=O)(=O)c4ccc(Cl)cc4)cc3C(=O)N([C@H](C)CO)C[C@H]2C)cc1,active
9,C[C@@H]1CCCCO[C@@H](CN(C)CC2CC2)[C@@H](C)CN([C@H](C)CO)C(=O)c2cc(NS(C)(=O)=O)ccc2O1,inactive
10,CC(C)N(CCOc1c(Br)cc(/C=C/C(=O)NCCCOc2c(Br)cc(CCN(C)C)cc2Br)cc1Br)C(C)C,active
11,C[C@@H]1CN([C@@H](C)CO)C(=O)c2cc(NS(=O)(=O)c3cn(C)cn3)ccc2O[C@@H]1CN(C)C(=O)Nc1ccccc1,inactive
12,C[C@@H]1CN([C@@H](C)CO)C(=O)Cc2cc(NC(=O)Nc3ccc(F)cc3)ccc2O[C@@H]1CN(C)C(=O)Nc1ccc(C(F)(F)F)cc1,inactive
13,C[C@@H]1CCCCO[C@@H](CN(C)C(=O)c2ccccc2)[C@H](C)CN([C@H](C)CO)C(=O)c2cc(NS(=O)(=O)c3ccccc3)ccc2O1,inactive
14,Cc1ccc(S(=O)(=O)Nc2ccc3c(c2)C(=O)N([C@H](C)CO)C[C@@H](C)[C@@H](CN(C)C(=O)C2CCCCC2)OCCCC[C@@H](C)O3)cc1,inactive
15,Cc1cncc2cccc(S(=O)(=O)N3CC[C@H](N(C/C=C/c4ccc(Br)cc4)C/C=C/c4ccc(Br)cc4)C3)c12,inactive
16,C[C@@H]1[C@@H]([Si](C)(C)F)[C@H](CC(=O)N(CCO)Cc2ccccc2)O[C@@]12C(=O)N(c1ccccc1)c1ccccc12,active
17,COc1ccc(CCN(C)CCCOc2ccc(S(=O)(=O)c3[nH]c4ccccc4c3C(C)C)cc2)cc1OC,active
18,O=C(Nc1ccccc1)Nc1ccc(Nc2ccccc2)cc1,active
19,C[C@@H]1CN([C@@H](C)CO)C(=O)c2cc(NC(=O)Cc3ccccc3)ccc2O[C@@H](C)CCCCO[C@@H]1CN(C)C(=O)CCC(F)(F)F,inactive
20,Cc1ccc(S(=O)(=O)Nc2ccc3c(c2)C(=O)N([C@@H](C)CO)C[C@@H](C)[C@H](CN(C)C(=O)Nc2ccc(F)cc2)OCCCC[C@@H](C)O3)cc1,inactive
21,C[C@@H]1CN([C@@H](C)CO)C(=O)c2c(c3ccccc3n2C)-c2ccccc2CO[C@@H]1CN(C)CC1CCCCC1,active
22,COC[C@@H]1c2nnn(C)c2CCN1S(=O)(=O)c1cn(C)cn1,inactive
23,C[C@@H]1CN([C@H](C)CO)C(=O)c2cccc(NC(=O)C3CCCCC3)c2O[C@H]1CN(C)Cc1ccc(C(=O)Nc2ccccc2N)cc1,inactive
